# According to PubChem BioAssay (NCATS):
# Results filed as inconclusive are left out. Unmarked numbers belong to inactive results. Active and inactive are the calls of the source. Calls follow the shape of the dose curve; as a rule, active = well fitted cell-killing curve with a large enough effect; inconclusive = small, poorly fitted or top-dose-only effect; inactive = flat fitted curve, though single readings scatter.
# Test: Cell Viability - NIH 3T3 (AID 541);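 also: plate controls were DMSO alone for no effect and tamoxifen positive control for full effect; nearly all actives have a fitted effect of over 25% in size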
# Settings: NIH 3T3 cell viability, qHTS; at 92.2 µM (top of the series)
# From the text: NIH Chemical Genomics Center [NCGC]
# NIH Molecular Libraries Screening Centers Network [MLSCN]
# National Institutes of Environmental Health Sciences [NIEHS]
# National Toxicology Program [NTP]
# We have developed a 1536-well cell-based assay for quantitative high throughput screening (qHTS) against a number of cell lines to determine in vitro cytotoxicity of small molecules. This particular assay uses the NIH 3T3 fibroblast cell line which is established from NIH Swiss mouse embryo.
# NCGC Assay Protocol Summary:
# The CellTiter-Glo luminescent cell viability assay (Promega) is a homogeneous method to measure the number of viable cells in culture. The end point readout of this assay is based on quantitation of intracellular ATP, an indicator of metabolic activity, using the luciferase reaction. Luciferase catalyzes the oxidation of beetle Luciferin to oxyluciferin and light in the presence of ATP. The luminescent signal is proportional to amount of ATP present.
# Using the CellTiter-Glo luminescent cell viability assay, the amount of cellular ATP was measured in the NIH 3T3 cell line with complete culture medium following compound treatment for 40 hours. The assay was performed in opaque white Kalypsys 1536-well plates. In the screen, tamoxifen and doxorubicin were used as positive controls. Library compounds were measured for their ability to cause acute toxicity in the cell line, as reflected by a decrease in intracellular ATP levels, in a concentration-dependent manner. […] AC50 values were determined from concentration-response data modeled with the standard Hill equation.
# qHTS protocol for CellTiter Glo NIH 3T3 cellular assay
# [Step] [Parameter] [Value] [Description]
# 1. Reagent; 5 uL; 1000 NIH 3T3 cells/well
# 2. Time; 5 hr; 37 °C incubation
# 4. Controls; 23 nL; Tamoxifen 0.34 uM to 100 uM & Doxorubicin 0.02 nM to 100 uM
# 5. Time; 40 hr; 37 °C incubation
# 6. Reagent; 5 uL; CellTiter Glo reagent
# 7. Time; 20 min; Room Temperature
# 8. Detection; Luminescence; Viewlux plate reader
# Keywords: cell viability, cytotoxicity, NIH 3T3 cell line, luminescence, NTPHTS, NTPHTS_NCGC, NIEHS, EPA, DSSTox, MLSMR, MLSCN, NIH Roadmap, qHTS, NCGC
row,Structure (SMILES),"activity change, negative = cytotoxicity"
1,O=c1[nH]cnc2c1ncn2[C@H]1CC[C@@H](CO)O1,6.95%
2,CCCNC(=O)NS(=O)(=O)c1ccc(Cl)cc1,4.29%
3,O=C(O)Cc1cccc2ccccc12,-29.6%
4,CCCCC1C(=O)N(c2ccccc2)N(c2ccccc2)C1=O,-19.1%
5,CC(=O)c1ccc(S(=O)(=O)NC(=O)NC2CCCCC2)cc1,-15.1%
6,CN(C)CCC(c1ccccc1)c1ccccn1 (stereo unspecified),-2.83%
7,O=C1NC(=O)C(c2ccccc2)(c2ccccc2)N1,-17.5%
8,CC1=C(/C=C/C(C)=C/C=C/C(C)=C/C(=O)Nc2ccc(O)cc2)C(C)(C)CCC1,-85.6% (active)
9,O=c1cc(-c2ccc(O)cc2)oc2cc(O)cc(O)c12,-105% (active)
10,CC(=O)O[C@]1(C(C)=O)CC[C@H]2[C@@H]3C=C(Cl)C4=CC(=O)[C@@H]5C[C@@H]5[C@]4(C)[C@H]3CC[C@@]21C,-124% (active)
11,CCn1cc(C(=O)O)c(=O)c2ccc(C)nc21,4.63%
